12-LOX inh: ALOX12 (human) lipoxygenase inhibition | P18054 | purified 12hLO, xylenol orange hydroperoxide absorbance | Potency, µM (top dose mostly 108 µM), for inactives: at the top dose activity change, negative = inhibition, most hits filed as inhibitors | 580,000 tested, 1.1% active; also: % is scaled to controls: 0 for no effect and ±100 for the full control effect
Target sequence (P18054 whole entry, looked up): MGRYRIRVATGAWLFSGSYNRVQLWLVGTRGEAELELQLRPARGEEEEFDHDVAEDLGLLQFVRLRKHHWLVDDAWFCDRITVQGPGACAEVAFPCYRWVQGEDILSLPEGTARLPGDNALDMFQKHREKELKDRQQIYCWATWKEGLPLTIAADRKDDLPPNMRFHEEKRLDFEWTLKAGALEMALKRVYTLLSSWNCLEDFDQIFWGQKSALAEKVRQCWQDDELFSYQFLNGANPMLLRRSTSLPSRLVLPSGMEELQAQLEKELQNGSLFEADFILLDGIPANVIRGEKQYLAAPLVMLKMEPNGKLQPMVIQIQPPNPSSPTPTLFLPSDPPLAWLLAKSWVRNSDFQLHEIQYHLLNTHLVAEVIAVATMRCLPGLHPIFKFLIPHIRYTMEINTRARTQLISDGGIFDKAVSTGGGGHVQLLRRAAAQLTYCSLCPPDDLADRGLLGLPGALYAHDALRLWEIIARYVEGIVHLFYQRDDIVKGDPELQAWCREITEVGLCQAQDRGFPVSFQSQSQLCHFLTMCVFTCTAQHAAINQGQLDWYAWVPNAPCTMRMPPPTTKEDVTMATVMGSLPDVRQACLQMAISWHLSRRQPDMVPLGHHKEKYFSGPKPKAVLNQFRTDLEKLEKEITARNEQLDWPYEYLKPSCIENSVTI
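Purified human 12hLO (150 nM final) in 25 mM Hepes, 0.01% Triton X-100, pH 7.0 was preincubated 15 min at room temperature with compound. Then 40 uM arachidonic acid was added, 30 min. Hydroperoxide was read by Fe-XO absorbance ratio 573/405 nm.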
EPAC2 agonist: activates human EPAC2 exchange factor. EPAC2 activation, biochemical qHTS; response scale: 100% = 6.5 mM cAMP response. Potency, µM (highest dose often 154 µM), without a hit: at the highest dose activation, usual class: activators. 360,000 tested, 0.079% active. AID 720711; also: nearly all actives have a fitted effect of over 50% in size
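Nucleotide exchange monitored as fluorescence drop when BODIPY-GDP leaves Rap1B. Reaction: 100 nM EPAC2, 250 nM RAP1B-BODIPY-GDP, 50 uM GDP, room temperature, kinetic read over 30 min. Activity expressed relative to 6.5 mM cAMP.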
EPAC2 antag: EPAC2 (human) antagonism | Q8WZA2 | EPAC2 GEF exchange of Rap1B-BODIPY-GDP, fluorescence | Potency, µM (highest dose often 114 µM), without a hit: top-dose activity, negative = inhibition, most hits filed as inhibitors | 360,000 tested, 0.18% active; also: % is scaled to controls: 0 for no effect and ±100 for the full control effect; nearly all actives have a fitted effect of over 45% in size
USP1 inh: inhibitors of human USP1/UAF1 deubiquitinase. O94782. recombinant USP1/UAF1, Ub-Rhodamine cleavage fluorescence. Potency, µM (top dose mostly 57.1 µM), inactives show at the top dose activity change, negative = inhibition, usual class: inhibitors. 390,000 tested, 0.23% active. AID 743255; also: % is scaled to controls: 0 for no effect and ±100 for the full control effect; nearly all actives have a fitted effect of over 60% in size
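High-throughput fluorogenic screen: 1nM USP1/UAF1 complex, Ub-Rho substrate 150nM final, 50mM HEPES pH 7.8 with 0.5mM EDTA, 0.1 mg/ml BSA, 1mM TCEP and 0.01% Tween-20.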
EPAC1 agonist: activates human EPAC1 exchange factor; AID 720707; O95398; Potency, µM (doses to about 154 µM), inactives show top-dose activation, usual class: activators; 360,000 tested, 0.073% active; EPAC1 agonist qHTS, biochemical assay; response scale: 100% = response to 6.5 mM cAMP; also: nearly all actives have a fitted effect of over 60% in size
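Normalized to 6.5 mM cAMP, activity reflects EPAC1-catalysed release of BODIPY-GDP from Rap1B, followed kinetically over 30 min at 480 nm excitation, 540 nm emission. Reaction contained 100 nM EPAC1, 250 nM Rap1B-BODIPY-GDP, 50 uM GDP.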
EPAC1 antagonist: antagonists of human EPAC1; O95398; EPAC1 GEF assay, Rap1b-BODIPY-GDP exchange fluorescence; Potency, µM (doses to about 115 µM), for the others: top-dose activity change, negative = inhibition, actives largely listed as inhibitors; 360,000 tested, 0.14% active;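 also: plate controls were vehicle for no effect and positive control for full effect; nearly all actives have a fitted effect of over 50% in size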
Numbers without * were called inactive; ? = inconclusive; · = not tested or not shown. A selection: hits, their analogues and other compounds. The true share with any hit is near 1.3%. Calls follow the shape of the dose curve; as a rule, active = well fitted curve in the direction sought with a large enough effect; inconclusive = small, poorly fitted or top-dose-only effect, or another doubt; inactive = no such curve, though single readings can be large; an effect the other way counts as inactive or inconclusive. Potency is read from the fitted curve at half-maximal effect.

SMILES	12-LOX inh	EPAC2 agonist	EPAC2 antag	USP1 inh	EPAC1 agonist	EPAC1 antagonist
Cc1nc2cc(NC(=O)C(C)Oc3ccc(Br)cc3)ccc2o1 (centres undefined)	-3.8%	·	·	·	·	·
N#C/C(=N\Nc1cc(Cl)cc(Cl)c1)c1nnc2n1CCCCC2	15.8µM*	5.6%	-23.2%	-7.8%	1.8%	-14.2%
CCC(C)Oc1nc(C)cc(C)c1S(=O)(=O)c1ccccc1C (centres undefined)	9.9%	1.3%	-20.5%	-28.8%	0.9%	-3.6%
Fc1ccc(NC(=S)NCCC(c2ccccc2)c2ccccc2)cc1Cl	25.1µM*	·	·	·	·	·
CN(C)c1ccnc(-c2ccccc2C(F)(F)F)n1	50.1µM*	·	·	·	·	·
Cc1ccc(-n2c(-c3ccccc3)cc(C=Nc3ccc(C)c(C)c3)c2-c2ccccc2)cc1	20µM*	·	·	·	·	·
CCC(C)NC(=O)/C(=C/c1ccccc1Cl)c1ccccc1 (centres undefined)	6.5%	·	·	·	·	·
O=C(NCCCc1ccccc1)C12CC3CC(CC(C3)C1)C2	-1.7%	·	·	·	·	·
CCC(=O)NC1=C(Cl)C(=O)C(NC(=O)CC)=C(Cl)C1=O	?	0.9%	17.7%	31.6µM*	1.1%	?
CN1CC(=O)N(C2CCNCC2)Cc2c(NCCc3cccc(F)c3)ncnc21	17.8µM*	·	·	·	·	·
Fc1ccc(CCNC(=S)Nc2ccc(Oc3ccccc3)cc2)cc1	22.4µM*	·	·	·	·	·
Cc1ccc(C2NC(=O)c3c(sc(C)c3C)N2)c(O)c1 (centres undefined)	39.8µM*	1.7%	-10.2%	-1.9%	4.2%	-8.0%
CN1CCN(C(c2ccc(Br)cc2)c2cc(Cl)c3cccnc3c2O)CC1 (centres undefined)	10µM*	2.6%	1.7%	?	-10.9%	-23.6%
CCOC(=O)N1CCN(CC(=O)Nc2nc3ccccc3s2)CC1	5.0%	4.1%	6.8%	-12.7%	4.2%	3.7%
S=C(NCCSc1ccc(Cl)cc1)NCCc1ccccc1	39.8µM*	·	·	·	·	·
O=[N+]([O-])c1cc(Cc2ccccc2)cc(C=Nc2ccc(N3CCOCC3)cc2)c1O	·	-5.8%	?	25.1µM*	2.5%	0.4%
CCOC(=O)c1cc2c(C)n(-c3ccc(OCC)cc3)c(C)c2ccc1=O	39.8µM*	3.0%	-8.6%	-15.8%	0.2%	-4.3%
Cc1ccc(C(=O)NCC(c2ccco2)N2CCc3ccccc3C2)cc1 (centres undefined)	8.91µM*	11.6%	-12.2%	-12.9%	9.9%	-2.9%
CN(C)c1ncnc2ccc(-c3cccc(NS(C)(=O)=O)c3)cc12	-10.5%	·	·	·	·	·
Cc1ccc([C@H]2C[C@H](O)[C@@H](n3cc(-c4ccc(F)cc4)nn3)CN2Cc2cccs2)cc1	?	-7.0%	-16.4%	-17.3%	-4.4%	-0.5%
O=C(Oc1c(Cl)cc(Cl)c2cccnc12)c1cccs1	?	10.0%	2.2%	-11.0%	12.7%	1.9%
O=C(Oc1cc(-c2ccccc2)no1)c1ccc(Cl)cc1	31.6µM*	-9.0%	-3.6%	-2.6%	4.7%	-1.0%
Cc1sc2nc[nH]c(=O)c2c1-c1ccc(F)cc1	-9.1%	1.2%	-2.4%	5.8%	-6.0%	?
O=[N+]([O-])c1ccccc1/C=N/Nc1ccc(S(=O)(=O)Nc2cccc(Cl)c2)cc1[N+](=O)[O-]	-22.2%	·	·	·	·	·
O=C(Nc1ccc(-n2cccn2)c(F)c1)C1CCCN(C(=O)c2ccoc2)C1 (centres undefined)	-14.4%	·	·	·	·	·
Cc1cc(C)n2nc(SC(C)C(=O)Nc3ccc(F)cc3Cl)nc2n1 (centres undefined)	-5.3%	·	·	·	·	·
O=C(C1=C(O)C(=O)N(CC2CCCO2)C1c1cccc(Cl)c1)c1ccco1 (centres undefined)	28.2µM*	0.1%	-6.7%	-5.4%	-1.4%	-22.6%

High-throughput results (PubChem BioAssay)
